Potency data for 77 compounds are collected here from PubChem BioAssay AID504327 (National Center for Advancing Translational Sciences (NCATS), 2011).

Several values for one entry are separate records, joined by “and”; a condition that tells them apart may be missing. Equal values may be shown once. Hit rate of the full screen: of about 390,000 compounds, about 820 (0.21%) were called active. Inconclusive results (about 3%) are left out. Calls follow the shape of the dose curve; as a rule, active = well fitted inhibition curve with a large enough effect; inconclusive = small, poorly fitted or top-dose-only effect, or another doubt; inactive = no such curve, though single readings can be large or run the other way. The list comes from a sample in which actives are over-represented; it also holds similar structures and randomly drawn compounds. A call without a number means that no potency is given here. More than one record can exist for a structure, and the calls need not agree.
Potency is read from the fitted curve at half-maximal effect.

For the experiment, the target named is Histone acetyltransferase KAT2A (Homo sapiens) (UniProt Q92830). The experiment in a line: qHTS Assay for Inhibitors of GCN5L2. The settings on record: GCN5L2 HAT assay, ThioGlo1 CoA-SH fluorescence; series mostly up to 58.9 µM. The gist of the method: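 GCN5L2 (20nM final) in 50mM HEPES, 0.1mM EDTA pH 7.5, 0.01% Tween-20 was preincubated 15 min at room temperature with compound, then given ThioGlo1 (50uM), H3(1-25) peptide (75uM) and acetyl-CoA (70uM); CoA-thiol fluorescence (Ex340/Em540) was read at 0 and 20 min.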
Sequence of Histone acetyltransferase KAT2A (Homo sapiens) (Q92830 whole entry, looked up): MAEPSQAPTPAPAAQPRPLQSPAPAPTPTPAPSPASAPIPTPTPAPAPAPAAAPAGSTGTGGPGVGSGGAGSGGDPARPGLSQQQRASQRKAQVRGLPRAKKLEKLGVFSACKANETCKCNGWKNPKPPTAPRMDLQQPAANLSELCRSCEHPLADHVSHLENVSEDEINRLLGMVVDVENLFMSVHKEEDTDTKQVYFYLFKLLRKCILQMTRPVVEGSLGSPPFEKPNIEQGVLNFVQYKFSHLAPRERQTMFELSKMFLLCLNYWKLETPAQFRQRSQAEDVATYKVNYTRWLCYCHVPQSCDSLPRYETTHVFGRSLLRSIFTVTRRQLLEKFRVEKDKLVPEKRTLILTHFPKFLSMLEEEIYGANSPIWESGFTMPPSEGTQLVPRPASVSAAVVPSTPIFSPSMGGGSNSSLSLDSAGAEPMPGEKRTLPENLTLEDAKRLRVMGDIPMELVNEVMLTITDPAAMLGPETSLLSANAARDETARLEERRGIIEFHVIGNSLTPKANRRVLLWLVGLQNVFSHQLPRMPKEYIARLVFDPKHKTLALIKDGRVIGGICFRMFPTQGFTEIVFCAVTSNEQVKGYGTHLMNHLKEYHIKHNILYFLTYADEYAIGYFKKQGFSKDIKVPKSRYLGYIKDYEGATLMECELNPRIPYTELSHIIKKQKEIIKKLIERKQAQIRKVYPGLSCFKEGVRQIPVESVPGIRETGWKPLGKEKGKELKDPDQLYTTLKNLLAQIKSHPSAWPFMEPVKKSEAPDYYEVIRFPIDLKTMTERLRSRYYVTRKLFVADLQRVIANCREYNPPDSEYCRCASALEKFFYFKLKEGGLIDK
On to `CC1C(=O)Nc2ccc(S(=O)(=O)N3CCN(c4ccccc4F)CC3)cc2NC1=O` (configuration not stated), for which the Potency was 39.8 µM (active). As for `CC1CC2C3CCC4=CC(=O)C=C[C@]4(C)[C@@]3(F)[C@@H](O)C[C@]2(C)[C@@]1(O)C(=O)CO` (some centres not stated), the Potency entry is “inactive”. Take `O=C(Cc1ccccc1)Nc1c(C(=O)N2CCCCCC2)cnn1-c1ccccc1`: the Potency result was “inactive”. As to `CCCCCCCCCCCC(=O)O`, the Potency entry was “inactive”. Turning to `COc1ccc(CNC(=O)C(Cc2ccccc2)n2cccc2)cc1` (configuration not stated), the Potency result is “inactive”. Consider `CCOC(=O)c1sc(=S)n2c1[nH]c(=O)c1ccc(C(=O)OC)cc12`, for which the Potency was 35.5 µM (active).

Regarding `Oc1ccc(Cl)c2c1CCC2`, the Potency result is “inactive”.

Take `O=C(O)CCCCC(=O)O`: the Potency entry was “inactive”. Regarding `O=Cc1c(N2CCN(c3cccc(Cl)c3)CC2)nc2ccccn2c1=O`, the Potency result was “inactive”. As for `CC(C)=CCN1CCC2(CCc3ccccc32)CC1`, the Potency entry is “inactive”. Take `Cc1c(C(=O)OC(C)C)sc(NC(=O)c2cccnc2)c1C#N`: the Potency was 3.16 µM (active). `COc1ccc(N2CCN(S(=O)(=O)c3ccc(-c4coc(C)n4)cc3)CC2)cc1`: the Potency result is “inactive”.

In the case of `OCC(CO)NC1C[C@](O)(CO)[C@@H](O)[C@H](O)[C@H]1O` (some centres not stated), the Potency entry is “inactive”. As for `CC(C)=CC1C(C(=O)O)C1(C)C` (configuration not stated), the Potency entry was “inactive”. In the case of `NCCCCC(N)C(=O)O` (configuration not stated) it was “inactive”; in that of `COC(=O)N1CCC2(CCCN(c3ccncc3)C2)CC1`, “inactive”; in that of `O=Cc1c(Nc2ccccc2Cl)nc2ccccn2c1=O`, 22.4 µM (active). `NCCCNCCCCN(CCCN)/[N+]([O-])=N/O`: the Potency entry is “inactive”. Take `O=C(c1ccncc1)N1CCC2(CCN(Cc3cc(C(F)(F)F)cc(C(F)(F)F)c3)CC2)CC1`: the Potency entry is “inactive”.

As for `O=C(c1ccc(S(=O)(=O)N2CCCC2)cc1)N1CCN(c2ccccc2F)CC1`, the Potency entry is “inactive”. With `CC(C)C(NS(=O)(=O)c1ccc(-c2ccc(Br)cc2)cc1)C(=O)O` (configuration not stated), the Potency result was “inactive”. For the compound `Nc1nc2c(ncn2[C@@H]2O[C@H](COP(=O)(O)OP(=O)(O)OP(=O)(O)O)[C@@H](O)C2O)c(=O)[nH]1` (some centres not stated), the Potency result was “inactive”. In the case of `CC(=O)N1CCN(C(=O)c2cc(-c3ccc(Cl)s3)nc3ccccc23)CC1` it was “inactive”; in that of `Cc1ccc(C)n1C(Cc1ccccc1)C(=O)O` (configuration not stated), 22.4 µM (active).

As to `COc1cc2c(cc1OC)[C@@H](Cc1cc(OC)c(OC)c(OC)c1)[N+](C)(CCCOC(=O)CC/C=C/CCC(=O)OCCC[N+]1(C)CCc3cc(OC)c(OC)cc3[C@H]1Cc1cc(OC)c(OC)c(OC)c1)CC2` (some centres not stated), the Potency result is “inactive”.

For the compound `COc1ccc(N2CCN(S(=O)(=O)c3ccc4c(c3)NC(=O)C(C)C(=O)N4)CC2)cc1` (configuration not stated), the Potency entry was “inactive”. Take `CC(C)(C)C(=O)Nc1ccc(-c2cn3cccnc3n2)cc1`: the Potency entry was “inactive”. For `COc1ccc(-c2nc3cnc(OC)nc3n(Cc3ccc(F)cc3)c2=O)cc1`, the Potency entry is “inactive”. For the compound `O=C(Nc1cccc(C(F)(F)F)c1)c1ccc(N2CCNCC2)c([N+](=O)[O-])c1`, the Potency entry was “inactive”.

With `C#CCCCCCCCCCCCCCCCC(=O)O`, the Potency result is “inactive and 11.2 µM (active)”.

On to `Cc1ccc(S(=O)(=O)N2CCN(C(=O)c3ccccc3-c3nc4ccccc4s3)CC2)c(C)c1`, for which the Potency entry is “inactive”. Turning to `FC(F)(F)Oc1ccc(-c2cn3cccnc3n2)cc1`, the Potency entry is “inactive”. In the case of `FC(F)(F)C1CCCN(c2nsc3ccccc23)C1` (configuration not stated) it was 2.82 µM (active); in that of `O=C(Cc1ccc(S(=O)(=O)N2CCOCC2)s1)N1CCN(c2ccc(C(F)(F)F)cc2[N+](=O)[O-])CC1`, “inactive”; in that of `Cc1ccccc1NC(=O)c1cnn(-c2ccccc2)c1NC(=O)c1ccco1`, “inactive”. Take `N#Cc1cccc(-c2nc3cnc(N4CCNCC4)nc3n(C3CC3)c2=O)c1`: the Potency is 28.2 µM (active). As for `O=C(Oc1cc(OC(=O)c2ccccc2)c2c(c1)OC(c1ccc(OC(=O)c3ccccc3)c(OC(=O)c3ccccc3)c1)[C@@H](OC(=O)c1ccccc1)C2)c1ccccc1` (some centres not stated), the Potency entry was “inactive”. In the case of `Cc1ccc(/C(=C/CN2CCCC2)c2ccccn2)cc1` it was “inactive”; in that of `Cc1ccnc(-n2sc3ccccc3c2=O)n1`, 3.16 µM (active). For `O=C1C(c2ccccn2)=[N+]([O-])c2ccccc21`, the Potency entry is “inactive”. `Nc1ncnc2c1ncn2C1CC(O)C(CO)O1` (configuration not stated): the Potency entry is “inactive”. In the case of `CC(C)=CCC/C(C)=C/CC/C(C)=C/CC/C(C)=C/CO` it was “inactive”. For `Cc1ccccc1-c1ccc(C(=O)O)s1`, the Potency entry is “inactive”.

Consider `CCOC(=O)C1C/C(=C\C(C)=O)c2cccc(C(F)(F)F)c2O1` (configuration not stated), for which the Potency result is “inactive”.

Turning to `Oc1c(Cl)cc(Cl)c(Cl)c1Cc1c(O)c(Cl)cc(Cl)c1Cl`, the Potency was 12.6 µM (active). On to `C=C1O[C@@](CO)(n2cnc3c(N)ncnc32)[C@H](O)[C@@H]1O`, for which the Potency result was “inactive”. In the case of `Cc1cccn2c(=O)c(C=O)c(Nc3ccc(S(N)(=O)=O)cc3)nc12` it was “inactive”; in that of `O=C1NS(=O)(=O)c2ccccc21`, “inactive”; in that of `CC(CCC(=O)O)C1CCC2C3C(O)C[C@@H]4CC(O)CC[C@@]4(C)C3CC[C@@]12C` (some centres not stated), “inactive”.

In the case of `CC(=O)NC(=O)c1ccccc1O`, the Potency result is “inactive”. As for `O=c1c(CCc2ccccc2)nc2cnc(N3CCNCC3)nc2n1Cc1cccs1`, the Potency result is “inactive”. Regarding `CC(N)(C(=O)O)c1ccc(-c2nn[nH]n2)cc1` (configuration not stated), the Potency entry was “inactive”. For `NC(=O)C(=O)N/N=C/c1ccc([N+](=O)[O-])o1`, the Potency result was “inactive”. In the case of `O=C(Nc1ccccc1)N[C@H]1C[C@H](C(=O)O)Nc2cc(Cl)cc(Cl)c21` it was “inactive”. On to `CCCCOC(=O)Cn1c(=O)n(CC(=O)OCCCC)c2cc(C)ccc21`, for which the Potency was 31.6 µM (active). In the case of `C=C1C(=O)C23C(O)C1CCC2[C@]12COC3(O)C(O)C1C(C)(C)CC[C@H]2O` (some centres not stated), the Potency result is “inactive”. Take `COc1ccccc1-c1nc(NCc2cccs2)c2ccccc2n1`: the Potency entry was “inactive”. For `COCCn1c(=O)c(-c2cccs2)nc2cncnc21`, the Potency entry is “inactive”. `Cn1cc(-c2nc3cnc(N4CCNCC4)nc3n(CCc3ccccc3)c2=O)c2ccccc21`: the Potency entry was “inactive”.

As to `COc1ccccc1CNc1ncnc2ccc(-c3c(C)noc3C)cc12`, the Potency result is “inactive”. On to `O=C(O)CCC(=O)O`, for which the Potency entry is “inactive”. In the case of H-EHIPA-OH it was “inactive”; in that of `Cc1nc2cnc(N3CCNCC3)nc2n(CCc2ccccc2)c1=O`, “inactive”; in that of `O=C(/C=C/c1cccc(F)c1)NC1CC1`, “inactive”. In the case of `Cc1ccc(-c2nn(-c3ccccc3)cc2/C=C2\SC(=S)N(CCCCCC(=O)O)C2=O)o1` it was 25.1 µM (active); in that of `COc1ccc(CNc2ncncc2-c2ccccc2C)c(OC)c1`, “inactive”. In the case of `COc1c2c(cc3occ(-c4ccc5c(c4)OCO5)c(=O)c13)OC(C)(C)C=C2` it was “inactive”; in that of `O=C1C(c2[nH]c3ccccc3c2O)=Nc2ccccc21`, “inactive”. In the case of `NC(=O)c1sc(-c2ccsc2)cc1N`, the Potency result is “inactive”. Take `COc1ccc(S(=O)(=O)N2CCN(c3ccc(F)cc3)CC2)cc1-c1noc(C)n1`: the Potency entry was “inactive”. Consider `CO[C@@]12[C@@H](COC(N)=O)C3=C(C(=O)C(C)=C(N)C3=O)N1C[C@@H]1N[C@@H]12`, for which the Potency result is “inactive”. In the case of `CC1O[C@@H](Oc2c(-c3ccc(O)c(O)c3)oc3cc(O)cc(O)c3c2=O)C(O)C(O)C1O` (some centres not stated), the Potency result is “inactive”. Consider `CC1=C(/C=C/C(C)=C/C=C/C(C)=C/C=C/C=C(C)/C=C/C=C(C)/C=C/C(=O)[C@]2(C)C[C@@H](O)CC2(C)C)C(C)(C)C[C@H](O)C1`, for which the Potency result was “inactive”. In the case of `CC1(C)C=CC(=O)[C@]2(C)C1CC(=O)[C@]1(C)C2CC[C@@]2(C)C(c3ccoc3)OC(=O)C3OC321` (some centres not stated) it was “inactive”; in that of `COc1ccc(CCCOC(Cn2ccnc2)c2ccc(OC)cc2)cc1` (configuration not stated), “inactive”; in that of `COc1ccc(C(=O)N2CCC3(CC2)CCN(c2ccccn2)CC3)cc1`, “inactive”.

In the case of `COC(=O)c1sc2[nH]c(=S)n(N)c(=O)c2c1C`, the Potency entry was “inactive”.
